According to PubChem BioAssay (NCATS):
Where “and” joins values, the source holds several entries; their conditions need not be identical. Equal values may be shown once. Records with an inconclusive call do not appear. A call without a number means that no potency is given here. Some compounds were tested as several samples or in several runs, with calls that do not always agree. Calls of active or inactive are those of the source. The call rests on the fitted dose curve; in most records, active means well fitted curve in the direction sought with a large enough effect; inconclusive means small, poorly fitted or top-dose-only effect, or another doubt; inactive means no such curve, though single readings can be large; an effect the other way counts as inactive or inconclusive.

What was measured:
[1] = biological target: Glutathione peroxidase 1 (Homo sapiens) (UniProt P07203); assay: Primary qHTS Assay for Inhibitors of Recombinant Selenoprotein Glutathione Peroxidase 1 (GPX1) (AID 1845191); further: nearly all actives have a fitted effect of over 65% in size
Chain of Glutathione peroxidase 1 (Homo sapiens) (P07203 whole entry, looked up): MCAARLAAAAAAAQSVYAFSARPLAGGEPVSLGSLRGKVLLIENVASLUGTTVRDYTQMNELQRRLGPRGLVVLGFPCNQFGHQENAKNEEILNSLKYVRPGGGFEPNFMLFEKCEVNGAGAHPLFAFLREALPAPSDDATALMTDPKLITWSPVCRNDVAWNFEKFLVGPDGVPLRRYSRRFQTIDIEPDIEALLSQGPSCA
In short: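 GPX1 10 nM, GR 100 nM, GSH 1 mM, NADPH 0.5 mM, CHP 0.5 mM (final). 30-min cpd preincubation, RT. Ex340/Em450 read t=0, t=15 min.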

[2] = biological target: Phospholipid hydroperoxide glutathione peroxidase GPX4 (Homo sapiens) (UniProt P36969); assay: Primary qHTS Assay for Inhibitors of Recombinant Selenoprotein Glutathione Peroxidase 4 (GPX4) (AID 1845192); further: nearly all actives have a fitted effect of over 65% in size; further: potency means the concentration at half of the fitted maximal effect
Chain of Phospholipid hydroperoxide glutathione peroxidase GPX4 (Homo sapiens) (P36969 whole entry, looked up): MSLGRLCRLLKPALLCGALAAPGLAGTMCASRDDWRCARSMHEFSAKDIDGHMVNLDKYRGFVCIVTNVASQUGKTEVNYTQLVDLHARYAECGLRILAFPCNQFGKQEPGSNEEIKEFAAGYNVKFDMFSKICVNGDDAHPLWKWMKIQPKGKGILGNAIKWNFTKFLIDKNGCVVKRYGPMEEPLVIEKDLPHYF
In short: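 qHTS, GR-coupled: GPX4 200 nM + cpd 30 min RT → GSH 1 mM, NADPH 0.5 mM, GR 100 nM → CHP 0.5 mM start; fluor 340/450 at t0 and t15 min; no-enzyme wells as control.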

[3] = Primary fluorescence-based thiol-reactive (MSTI) qHTS assay for identification of artifact compounds. (AID 1845221); further: nearly all actives have a fitted effect of over 65% in size; further: potency means the concentration at half of the fitted maximal effect
In short: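 Thiol-reactive compounds detected by quenching of 4 uM MSTI fluorescence (525/598 nm) after 1 h room-temperature dark incubation in PBS pH 7.4, 2% DMSO. qHTS titration; percent inhibition Hill-fitted against Acetyl-MSTI/MSTI controls.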

[4] = Primary redox qHTS assay for identification of artifact compounds. (AID 1845223)
In short: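 Redox-cycling detection via DTT (250 uM final) oxidation coupled to Amplex Red (25 uM)/HRP (250 mU/mL) in HBSS. 15 min preincubation plus 30 min after DTT, room temperature. Ex/Em 525/598 nm; 4-parameter Hill fit against DMSO and 10 uM DA3003.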

[5] = Quantitative High-Throughput drug screen in 47 multiple myeloma cell lines against the NCATS MIPE library collection: FR4_PLB cell viability assay (AID 1918924; further: nearly all actives have a fitted effect of over 35% in size; further: potency means the concentration at half of the fitted maximal effect)
In short: (§1)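 qHTS of the MIPE 4.0 collection: 500 myeloma cells/well, 48 h drug exposure at 37C in 5% CO2, then CellTiter-Glo for 5 min at room temperature before luminescence reading.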

[6] = Quantitative High-Throughput drug screen in 47 multiple myeloma cell lines against the NCATS MIPE library collection: EJM_DSMZ cell viability assay (AID 1918926; further: nearly all actives have a fitted effect of over 30% in size; further: potency means the concentration at half of the fitted maximal effect)
In short: (§2)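 Primary qHTS used for cherry-picking: cells at 500/well, library compounds for 48 h (37C, 5% CO2), luminescent ATP assay.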

[7] = Quantitative High-Throughput drug screen in 47 multiple myeloma cell lines against the NCATS MIPE library collection: AMO1_DSMZ cell viability assay (AID 1918927; further: nearly all actives have a fitted effect of over 30% in size; further: potency means the concentration at half of the fitted maximal effect)
In short: as §2

[8] = Quantitative High-Throughput drug screen in 47 multiple myeloma cell lines against the NCATS MIPE library collection: Karpas620_DSMZ cell viability assay (AID 1918959); further: nearly all actives have a fitted effect of over 30% in size; further: potency means the concentration at half of the fitted maximal effect
In short: as §1

[9] = Quantitative High-Throughput drug screen in 47 multiple myeloma cell lines against the NCATS MIPE library collection: KMM1_JCRB cell viability assay (AID 1918960); further: nearly all actives have a fitted effect of over 30% in size; further: potency means the concentration at half of the fitted maximal effect
In short: (§3)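 500 cells/well; MIPE 4.0 library pinned in; 48 h, 37 °C, 5% CO2; CellTiter-Glo ATP luminescence. Controls: DMSO = 100% viability, medium only = 0%.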

[10] = Quantitative High-Throughput drug screen in 47 multiple myeloma cell lines against the NCATS MIPE library collection: Karpas417_ECACC cell viability assay (AID 1918961); details: Karpas417 myeloma viability, CellTiter-Glo ATP luminescence, 48 h; viability (% of DMSO): at 45.8 µM (top of the series)
In short: (§4)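 Luminescent ATP measurement with CellTiter-Glo gives viability, scaled between DMSO-only wells (100%) and media-only wells (0%). Cells, 500 per well, faced library compounds for 48 hours at 37C.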

[11] = Quantitative High-Throughput drug screen in 47 multiple myeloma cell lines against the NCATS MIPE library collection: KHM11_PLB cell viability assay (AID 1918962); further: nearly all actives have a fitted effect of over 35% in size; further: potency means the concentration at half of the fitted maximal effect
In short: as §1

[12] = Quantitative High-Throughput drug screen in 47 multiple myeloma cell lines against the NCATS MIPE library collection: JIM3_ECACC cell viability assay (AID 1918963; further: nearly all actives have a fitted effect of over 35% in size; further: potency means the concentration at half of the fitted maximal effect)
In short: as §1

[13] = Quantitative High-Throughput drug screen in 47 multiple myeloma cell lines against the NCATS MIPE library collection: JIM1_ECACC cell viability assay (AID 1918964; further: potency means the concentration at half of the fitted maximal effect)
In short: as §2

[14] = Quantitative High-Throughput drug screen in 47 multiple myeloma cell lines against the NCATS MIPE library collection: H1112_PLB cell viability assay (AID 1918967; further: nearly all actives have a fitted effect of over 30% in size; further: potency means the concentration at half of the fitted maximal effect)
In short: as §2

[15] = Quantitative High-Throughput drug screen in 47 multiple myeloma cell lines against the NCATS MIPE library collection: Delta47_JCRB cell viability assay (AID 1918925; further: nearly all actives have a fitted effect of over 45% in size)
In short: as §2

[16] = Quantitative High-Throughput drug screen in 47 multiple myeloma cell lines against the NCATS MIPE library collection: ARP1_JJKsccF8 cell viability assay (AID 1918928; further: nearly all actives have a fitted effect of over 40% in size; further: potency means the concentration at half of the fitted maximal effect)
In short: as §3

[17] = Quantitative High-Throughput drug screen in 47 multiple myeloma cell lines against the NCATS MIPE library collection: ARD_JJKsccE7 cell viability assay (AID 1918929; further: potency means the concentration at half of the fitted maximal effect)
In short: as §2

[18] = Quantitative High-Throughput drug screen in 47 multiple myeloma cell lines against the NCATS MIPE library collection: INA6_PLB cell viability assay (AID 1918965; further: nearly all actives have a fitted effect of over 55% in size; further: potency means the concentration at half of the fitted maximal effect)
In short: as §4

[19] = Quantitative High-Throughput drug screen in 47 multiple myeloma cell lines against the NCATS MIPE library collection: JJN3_DSMZ cell viability assay (AID 1918966; further: nearly all actives have a fitted effect of over 50% in size; further: potency means the concentration at half of the fitted maximal effect)
In short: as §2

[20] = Quantitative High-Throughput drug screen in 47 multiple myeloma cell lines against the NCATS MIPE library collection: Karpas25_ECACC cell viability assay (AID 1918968; further: nearly all actives have a fitted effect of over 35% in size; further: potency means the concentration at half of the fitted maximal effect)
In short: as §2

Row | SMILES | Potency [1] | Potency [2] | Potency [3] | outcome [4] | Potency [5] | Potency [6] | Potency [7] | Potency [8] | Potency [9] | Potency [10] | Potency [11] | Potency [12] | Potency [13] | Potency [14] | Potency [15] | Potency [16] | Potency [17] | Potency [18] | Potency [19] | Potency [20]
1 | COc1c(O)cc2c(c1O)[C@@H]1O[C@H](CO)[C@@H](O)[C@H](O)[C@H]1OC2=O | inactive | inactive | 11700 nM (active) | inactive | inactive | inactive | inactive | inactive | inactive | inactive | inactive | inactive | inactive | inactive | – | – | – | – | – | –
2 | CCC1=C(C)CN(C(=O)NCCc2ccc(S(=O)(=O)NC(=O)NC3CCC(C)CC3)cc2)C1=O (configuration not stated) | inactive | inactive | inactive | inactive | inactive | inactive | inactive | inactive | inactive | – | inactive | inactive | – | inactive | inactive | inactive | inactive | inactive | inactive | –
3 | Nc1ccc(S(N)(=O)=O)cc1 | inactive | inactive | – | – | inactive | inactive | inactive | inactive | inactive | – | – | inactive | – | inactive | inactive | inactive | inactive | inactive | inactive | inactive
4 | O=C(OC1C[C@H]2CC[C@@H](C1)[N+]21CCCC1)C(O)(c1ccccc1)c1ccccc1 (some centres not stated) | inactive | inactive | inactive | inactive | inactive | inactive | inactive | inactive | inactive | – | inactive | inactive | inactive | inactive | – | inactive | – | – | – | –
5 | C=C(c1ccc(C(=O)O)cc1)c1cc2c(cc1C)C(C)(C)CCC2(C)C | inactive | 6.31 µM (active) and inactive and 8.06 µM (active) | – | inactive | – | inactive | – | inactive | inactive | – | – | – | – | inactive | – | inactive | – | – | inactive | 14800 nM (active)
6 | Cc1nc(Nc2ncc(C(=O)Nc3c(C)cccc3Cl)s2)cc(N2CCN(CCO)CC2)n1 | inactive | inactive | inactive | inactive | – | – | 2640 nM (active) | 16600 nM (active) | 1050 nM (active) | – | – | – | – | – | – | – | 2350 nM (active) | – | 3320 nM (active) | –
7 | CC(C)C[C@H](NC(=O)[C@H](Cc1ccccc1)NC(=O)c1cnccn1)B(O)O | inactive | inactive | inactive | inactive | 9.3 nM (active) | 16.6 nM (active) | – | – | – | – | 8.3 nM (active) | 23.5 nM (active) | – | 13.2 nM (active) | – | 8.3 nM (active) | – | – | 16.6 nM (active) | 7.4 nM (active)
8 | COc1cc(OC)c(C(=O)CCCN2CCCC2)c(OC)c1 | inactive | inactive | – | – | inactive | inactive | inactive | inactive | – | inactive | inactive | inactive | – | inactive | inactive | inactive | inactive | – | 59 nM (active) | –
9 | CCCS(=O)c1ccc2nc(NC(=O)OC)[nH]c2c1 (configuration not stated) | inactive | inactive | inactive | inactive | 11800 nM (active) | inactive | inactive | inactive | inactive | – | – | – | inactive | – | – | 23500 nM (active) | – | – | 11800 nM (active) | –
10 | CCOC(=O)C1=C[C@@H](OC(CC)CC)[C@H](NC(C)=O)[C@@H](N)C1 | inactive | inactive | – | – | inactive | inactive | inactive | inactive | – | – | – | inactive | – | inactive | inactive | inactive | inactive | – | – | inactive
11 | C[C@@H](c1ncncc1F)[C@](O)(Cn1cncn1)c1ccc(F)cc1F | inactive | inactive | – | – | inactive | inactive | inactive | inactive | inactive | – | – | inactive | inactive | – | inactive | inactive | inactive | inactive | – | –
12 | N[C@@H](Cc1cc(I)c(Oc2cc(I)c(O)c(I)c2)c(I)c1)C(=O)O | inactive | inactive | 736 nM (active) | inactive | inactive | inactive | inactive | – | inactive | inactive | – | inactive | 5.3 nM (active) | inactive | – | inactive | inactive | – | inactive | –
13 | CN(c1nccc(=O)[nH]1)C1CCN(c2nc3ccccc3n2Cc2ccc(F)cc2)CC1 | inactive | inactive | inactive | – | inactive | – | inactive | inactive | inactive | – | – | – | – | 23500 nM (active) | – | inactive | inactive | 23500 nM (active) | – | 11800 nM (active)
14 | COc1ccc(C2(C#N)CCC(C(=O)O)CC2)cc1OC1CCCC1 (configuration not stated) | inactive | inactive | inactive | inactive | inactive | inactive | inactive | inactive | inactive | – | – | inactive | – | – | – | inactive | inactive | 18700 nM (active) | inactive | 23500 nM (active)
15 | CC(C)c1nc(CN(C)C(=O)N[C@H](C(=O)N[C@@H](Cc2ccccc2)C[C@H](O)[C@H](Cc2ccccc2)NC(=O)OCc2cncs2)C(C)C)cs1 | inactive | inactive | inactive | – | 11800 nM (active) | inactive | – | inactive | inactive | inactive | – | – | – | – | – | – | – | – | – | –
